Bioassay records as filed in PubChem BioAssay.
Cycloheximide cs = Cycloheximide Counterscreen for Small Molecule Inhibitors of Shiga Toxin; cell reporter, cycloheximide protein synthesis inhibition counterscreen; max response, %; 300,000 compounds, 12% hits; AID 2314, 2010; in the data active = max response mostly above about 13%, no sharp cut-off; inactive = mostly below about 14%; also: read at 38.3 µM for the half of the compounds with a filed dose; 0% is about no effect
Pf growth 48h = Primary qHTS for delayed death inhibitors of the malarial parasite plastid, 48 hour incubation. 310,000 compounds, 5.9% hits. Potency, µM (doses to about 28.7 µM), inactives show at the top dose activity change, negative = inhibition, hits mostly inhibitors. AID 504832, 2011. P. falciparum luciferase growth in erythrocytes, 48 h; also: potency is read from the fitted curve at half-maximal effect; % is scaled to controls: 0 for no effect and ±100 for the full control effect
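A one-generation exposure of luciferase-tagged malaria parasites in RPMI 1640/Albumax erythrocyte culture, 37 C and 5% CO2. Inhibition is inferred from decreased luminescence after adding detection reagent.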
Pf growth 96h = Primary qHTS for delayed death inhibitors of the malarial parasite plastid, 96 hour incubation | P. falciparum luciferase reporter growth, 96 h | Potency, µM (doses to about 28.7 µM), inactives show at the top dose activity change, negative = inhibition, hits mostly inhibitors | 320,000 compounds, 6.9% hits | AID 504834, 2011; also: potency is read from the fitted curve at half-maximal effect; % is scaled to controls: 0 for no effect and ±100 for the full control effect
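Delayed-death screen, second-generation endpoint: infected erythrocytes, 2% hematocrit, 0.05% parasitemia final; 96 hours at 37 C, 5% CO2; luciferase detection reagent; luminescence decrease equals reduced growth.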
Shiga toxin inh = A qHTS for Small Molecule Inhibitors of Shiga Toxin. inhibition, % at 38.7 µM. Vero cells, Shiga toxin protein synthesis inhibition reporter. 290,000 compounds, 9.2% hits; in the data active = inhibition mostly above about 28%, no sharp cut-off; inactive = mostly below about 43%; also: 0% is about no effect
LmPK inhibitor = qHTS Assay for Inhibitors of Leishmania Mexicana Pyruvate Kinase (LmPK). AID 1721, 2009. purified LmPK, Kinase-Glo ATP luminescence, 1 h. Potency, µM (highest dose often 57.5 µM), inactives show top-dose activity change, negative = inhibition, actives largely listed as inhibitors. 290,000 compounds, 0.37% hits; also: potency is read from the fitted curve at half-maximal effect; % is scaled to controls: 0 for no effect and ±100 for the full control effect
Target sequence (Q27686 whole entry, looked up): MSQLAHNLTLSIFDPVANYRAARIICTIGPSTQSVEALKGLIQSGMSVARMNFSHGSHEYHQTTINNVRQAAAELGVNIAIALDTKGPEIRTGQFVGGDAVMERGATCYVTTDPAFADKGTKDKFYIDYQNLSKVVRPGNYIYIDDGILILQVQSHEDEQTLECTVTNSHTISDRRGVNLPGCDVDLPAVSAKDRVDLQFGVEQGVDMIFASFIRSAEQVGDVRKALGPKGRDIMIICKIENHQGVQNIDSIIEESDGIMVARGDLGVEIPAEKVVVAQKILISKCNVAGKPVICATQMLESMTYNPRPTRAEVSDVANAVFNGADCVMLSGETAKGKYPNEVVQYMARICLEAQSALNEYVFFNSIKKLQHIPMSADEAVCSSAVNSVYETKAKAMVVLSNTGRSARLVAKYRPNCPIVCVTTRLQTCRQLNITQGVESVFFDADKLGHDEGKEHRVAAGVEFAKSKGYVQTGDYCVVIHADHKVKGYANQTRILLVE
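Purified LmPK (0.1 nM) converted ADP (0.1 mM) to ATP with PEP (0.5 mM) in imidazole buffer pH 7.2 with KCl and MgCl2, 1 h at room temperature. ATP was read by Kinase-Glo luminescence; data normalized to uninhibited and no-enzyme controls.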
The depositor's hits bear a star; i = inactive; ? = inconclusive; / = no result given; + = active, no number; ! = not confirmed by another sample; [ ] = another dose, or the depositor's remark. Most compounds without a hit are left out; they make up all but 22% or so of the library. Unless noted, calls follow the shape of the dose curve; as a rule, active = well fitted inhibition curve with a large enough effect; inconclusive = small, poorly fitted or top-dose-only effect, or another doubt; inactive = no such curve, though single readings can be large or run the other way.

SMILES	Cycloheximide cs	Pf growth 48h	Pf growth 96h	Shiga toxin inh	LmPK inhibitor
COc1ccc(OCc2cc(C(=O)NC(C)Cn3cncn3)no2)c(Cl)c1 (configuration not stated)	40*	15%	1%	62*	-4%
COc1ccc(N(CC(=O)Nc2cccc(C(F)(F)F)c2)S(C)(=O)=O)cc1	+	19%	i	20	6%
COc1ccccc1N(C(=O)c1snc(C(N)=O)c1N)C(C(=O)NCc1ccccc1)c1ccc(O)cc1 (configuration not stated)	-3	?	-20%	-5	-3%
S=C(Nc1ccccc1)N1CCCCCCC1	-2	-5%	?	-10	4%
CCOc1ccc(N(CC(=O)NCc2ccc(F)cc2)C(=O)c2ccco2)cc1	14	-2%	?	28	-5%
COc1cc(OC)cc(C(=O)NCC(=O)OCc2ccc(Cl)c(Cl)c2)c1	/	-15%	-17%	/	/
CCOc1ccc(NC(=O)c2ccc(OCC3CCCO3)cc2)cc1S(=O)(=O)N(CC)CC (configuration not stated)	/	10µM*	10µM*	/	/
CCC(=O)Nc1ccc(C(=O)Nc2ccc(Br)cc2F)cc1	12	49%	?	17	7%
CCN(CC)C(=O)c1sc(NC(=O)c2ccoc2C)c(C(=O)OC)c1C	1	-13%	6%	19	-1%
CS(=O)(=O)c1ccc2nc(NC(=O)Nc3ccc(Cl)cc3)sc2c1	8	?	1.2µM*	-13	3%
CCOc1ccc(CN(CC)C(=O)c2ccc3c(c2)[nH]c(=O)c(=O)n3CC)cc1OC	2	-32%	-25%	-21	-6%
CC(C)(CC(=O)OCC(=O)Nc1ccccc1F)CC1=NS(=O)(=O)c2ccccc2N1	-4	?	12µM*	-3	3%
Cc1ccccc1-n1c(Cn2c(=O)sc3ccccc32)nnc1SCC(N)=O	-3	12%	26%	1	-1%
N#CC(C#N)=NNc1ccc(S(=O)(=O)N2CCCCC2)cc1	-2	-22%	?	-3	5%
CCN(c1ccccc1)S(=O)(=O)c1cc(NC(=O)Nc2ccccc2C#N)ccc1Cl	-5	?	?	-1	1%
O=C(COC(=O)c1ccccc1O)Nc1ccc(OC(F)F)cc1	22*	40%	9.3µM*	56*	-9%
CN(CC(=O)Nc1cccc(F)c1)CC(=O)NC(c1ccccc1)c1ccccc1	/	12µM*	?	/	/
CCC1=[N+](CC(=O)c2ccc(C)cc2)CCn2cccc21	24*	?	-2%	48	0%
CCOc1ccc(NC(=O)C2CCCN2S(=O)(=O)c2ccc(OCC)cc2)cc1 (configuration not stated)	4	-6%	17%	1	-1%
CC1CCN(C(=O)CCNC(=O)c2ccccc2Cl)CC1	-4	1%	-19%	-19	-7%
CC(=O)Nc1ccc(S(=O)(=O)Nc2ccccc2C(=O)N2CCCCCC2)cc1	-5	-6%	-5%	13	5%
Cc1cc(OC(=O)c2cccs2)ccc1C(C)C	20	/	?	20	-4%
c1ccc2c(c1)CCN(c1ncnc3c1[nH]c1ccccc13)C2	-1	5.2µM*	7.4µM*	-13	2%
C/C(=N/NC(N)=S)c1cc2ccc(O)cc2oc1=O	1	?	0.83µM*	-3	-13%
CNC(=S)N(CCc1c(C)[nH]c2ccc(C)cc12)Cc1ccc(OC)c(OC)c1	-5	?	10µM*	-9	-1%
SMILES	Cycloheximide cs	Pf growth 48h	Pf growth 96h	Shiga toxin inh	LmPK inhibitor
O=C(NCc1ccco1)c1ccc(CS(=O)Cc2ccc(Cl)cc2)o1 (configuration not stated)	6	-4%	6%	-3	-1%
CC(C)c1ccc(NC(=O)c2snc3ccc(Cl)cc23)cc1	39*	63%	-94%	74*	-6%
CCn1cc(CNC(=O)c2ccc(Cl)c([N+](=O)[O-])c2)c(C)n1	-2	-26%	15µM*	28	-1%
O=C(Cn1c(=O)n(CC2CCCO2)c(=O)c2ccccc21)c1ccccc1 (configuration not stated)	1	27%	?	-1	-6%
COc1ccc(/C=C2/SC(=S)N(CCCC(=O)N3CCN(C)CC3)C2=O)cc1	12*	?	13%	35*	?
COc1ccc(-c2noc(N3CCCC(C(=O)Nc4ccc(C(C)=O)cc4)C3)n2)cc1 (configuration not stated)	28*	?	?	31	0%
CCOC(=O)N1CCN(C(=O)c2cc3c(s2)-c2c(C)cccc2OC3)CC1	-1	13%	23%	-17	0%
O=[N+]([O-])c1nn(-c2ccc3c(c2)OCCO3)n(O)c1=NC1CCCC1	32*	/	0%	42*	-3%
CN(C)P(=O)(Nc1cccc2ccccc12)Nc1cccc2ccccc12	/	4.7µM*	?	/	/
CN1CCN(S(=O)(=O)c2cccc(C(=O)NCc3ccccc3Cl)c2)CC1	12	6%	?	-10	3%[11.5 µM]
COCC(C)n1c(C)cc(C(=O)COC(=O)CNC(=O)c2ccccc2)c1C (configuration not stated)	53*	30%	36%	86*	-3%
Cc1c(C=C2C(=O)N(C)C(=S)N(C)C2=O)c2ccccc2n1CC(=O)NCC1CCCO1 (configuration not stated)	1	?	12µM*	-9	-8%
COc1cc(/C=N/NC(=O)C2CCN(CC(O)COCc3ccccc3)CC2)ccc1O (configuration not stated)	-5	?	-1%	-6	2%[11.5 µM]
O=C(c1cccs1)N1CCC(c2nc3c(nnn3Cc3c(Cl)cccc3Cl)c(=O)[nH]2)CC1	-10	5.9µM*	?	-1	-4%
Cc1c(Cl)cccc1N1CC(C)(C)C1=O	9	-19%	10%	-9	0%
CCc1ccccc1NC(=O)CNC(=O)c1cn(Cc2ccccc2)nc1-c1cccnc1	/	?	5.9µM*	/	/
O=C(Cn1cnc2ccccc2c1=O)Nc1ccc2c(c1)CCC2	5	9%	?	-24	-7%
CCc1cccc(C)c1NC(=S)N(CCN(C)C)C(C)c1cccnc1 (configuration not stated)	-2	3%	?	-7	-5%
COC(=O)c1[nH]c2ccccc2c1CN1CCOCC1	3	-9%	18%	/	9%
CCCCn1c(SCC(=O)Nc2ccccc2C(F)(F)F)nc2ccsc2c1=O	1	0%	12µM*	-16	4%
CCN(CC)CCN(C(=O)c1ccccc1OC)c1nc2ccc(F)cc2s1	20*	12%	?	59	0%[11.5 µM]
COc1ccc(N2CCN(C(=O)COC(=O)COc3cc(C)cc(C)c3)CC2)cc1	/	-25%	14%	/	/
